High-throughput results: PubChem BioAssay, several laboratories
Most compounds without a hit are left out; they make up all but 4.1% or so of the library.
hgDAF12 agonist – hgDAF-12 agonism, primary luciferase screen; HEK293 GAL4-hgDAF12 UAS-luciferase reporter, agonist luminescence; normalized to butyrate control; activation, % at 6.8 µM; hit rate 1.8% among 370,000; AID 687014;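 active = activation above a cutoff set at the mean of all screened compounds plus 3 SD, cut at about 10% in these data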;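 also: 0% = DMSO wells and 100% = sodium butyrate wells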
DAX1 inh-1 – inhibits human nuclear receptor DAX1. HEK293 Gal4-DAX1 luciferase reporter, luminescence. inhibition, % at 6.75 µM. hit rate 0.99% among 340,000. AID 504766;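 active = inhibition above the mean over all tested compounds plus 3 SD, cut at about 4.2% in these data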;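 also: 0% = DAX1-transfected cells with DMSO and 100% = empty-vector control cells with DMSO; inhibition shows as a rise in luminescence from relieved DAX1 repression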
Target sequence (P51843 207-470 limits assumed): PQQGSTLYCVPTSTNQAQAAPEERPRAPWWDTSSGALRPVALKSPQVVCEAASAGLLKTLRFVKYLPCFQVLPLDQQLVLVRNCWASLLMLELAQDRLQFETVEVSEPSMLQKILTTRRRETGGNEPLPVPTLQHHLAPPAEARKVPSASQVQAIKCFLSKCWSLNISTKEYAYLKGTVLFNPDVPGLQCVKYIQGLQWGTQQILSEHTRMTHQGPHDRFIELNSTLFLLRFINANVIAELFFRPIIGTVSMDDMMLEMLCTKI
DAX1 inh-2 – inhibitors of DAX1 repression of SF-1 activated StAR promoter; inhibition, % at 6.8 µM; AID 652010; HEK293T StAR-luciferase reporter, SF-1/DAX-1 repression relief; hit rate 1.1% among 370,000;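 active = inhibition above the mean over all tested compounds plus 3 SD, cut at about 3.6% in these data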;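 also: 0% = DAX-1 cells with DMSO and 100% = cells lacking DAX-1 with DMSO; higher inhibition means more luminescence from relief of DAX-1 repression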
PolyA inhibitor – blocks polyadenylation in yeast reporter cells; S. cerevisiae SKY197-pL101 polyadenylation reporter, beta-gal luminescence; efflux-impaired pdr1/pdr3 knockout yeast; score 100 = 6 SD above DMSO; activity score, % at 12 µM; hit rate 0.02% among 300,000;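 active = lowest replicate activity score at least 50, where 100 means six control SD above control mean; inconclusive = lowest score under 50 but half or more replicates reach 50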;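 also: yeast exposed to compound for 9 h at 30 °C; higher score means more reporter readthrough which indicates perturbed polyadenylation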
ssDAF-12 act – activates DAF-12 receptor from parasite S. stercoralis; HEK293 ssDAF-12/GRIP1 lit1-tk-luc reporter, luminescence; % of 3 µM dafachronic acid response; activation, % at 6.8 µM; hit rate 1% among 370,000; AID 652126;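 active = activation above the mean over all tested compounds plus 3 SD, cut at about 0.9% in these data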;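 also: 0% = DMSO-only wells and 100% = 3 µM delta7-dafachronic acid wells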
hcDAF12 agonist – activators of H. contortus DAF-12 nuclear receptor; HEK293 hcDAF-12 lit1-tk-luc reporter, luminescence; 0% DMSO, 100% Δ7-dafachronic acid; activation, % at 6.8 µM; hit rate 1.4% among 370,000;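 active = activation above the mean of all tested compounds plus 3 SD, cut at about 5.5% in these data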;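 also: 100% = response to 3 µM Δ7-dafachronic acid high control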
The depositor's hits bear a star; ? = inconclusive; / = not tested or not shown.

SMILES | hgDAF12 agonist | DAX1 inh-1 | DAX1 inh-2 | PolyA inhibitor | ssDAF-12 act | hcDAF12 agonist
COC(=O)C1CCC(CNC(=O)C(Cc2ccc3c(c2)OCO3)NC(C)=O)CC1 (stereo not drawn) | 2.1 | / | -0.4 | / | -1.1 | -3.3
COc1ccccc1NC(=O)Cn1nnc(-c2ccccc2NC(=O)c2cc3ccccc3oc2=O)n1 | 6.5 | 1.7 | 3.1 | 7.4 | 0.9 | 14.5*
CCc1ccc(Nc2nc(C)cc(C)n2)cc1 | 10.7* | 0.2 | 0.5 | -1.2 | -0.5 | 3.1
COC(=O)[C@]12C[C@H](CC(=O)N3CCC(c4ccccc4)CC3)C(=O)N(CCc3ccc(OC)c(OC)c3)C1=C[C@H](COCc1ccccc1)O[C@@H]2C | 1.8 | / | -0.8 | / | -0.8 | -2.4
CCNC(=O)c1ccc(NC(=O)CC2SC(N3CCCC3)=NC2=O)cc1 (stereo not drawn) | -0.3 | -0.1 | 0.1 | 5.7 | 1.1* | 1.9
CC(=O)C1(C(=O)N2CCOCC2)CC(c2ccccc2C(F)(F)F)=NO1 (stereo not drawn) | 3.4 | / | -0.3 | / | -0.8 | -1.6
O=C(OCC(=O)N1CCCCC1)c1c[nH]c2ccccc12 | 2.5 | 0.4 | 1.2 | / | -0.7 | 0.7
CCOc1ccc(CCNC(=O)CCn2ccc3cc(S(=O)(=O)N4CCCC4)ccc32)cc1 | -0.3 | -0.2 | -0.5 | -7.4 | -1.6 | -3.2
Cc1cc(C(=O)COC(=O)c2ccc(Cl)c(S(N)(=O)=O)c2)c(C)n1CC1CCCO1 (stereo not drawn) | -3.7 | 4.6* | -1.1 | 1.8 | -1.1 | -1.6
CCOc1cc(C2NC(=O)NC(c3ccccc3)=C2C(=O)c2ccccc2)c(Br)cc1OCC(=O)O (stereo not drawn) | -0.9 | 3.6 | -0.1 | -17.6 | -0.9 | -1.2
CCCC(=O)n1nc(-c2ccc(C)cc2)nc1NCc1ccco1 | 12.7* | 1.1 | 1.6 | -3.3 | -1.2 | 1.1
COc1ccccc1CNC(=O)C1CCC(=O)N(CCCN2CCCC2=O)C1 (stereo not drawn) | -1.1 | 1.8 | -0.2 | 6.7 | -1.4 | 1.4
COc1ccc2nc(C)cc(SCC(=O)OC(C)C)c2c1 | 3.0 | 0.9 | -0.2 | -6.2 | -1.6 | -1.0
CC(C)C[C@H]1CN=C(Nc2ccccc2)N1CC1CCCC1 | -2.8 | 0.3 | -0.2 | -7.4 | -0.9 | -0.8
COC(=O)CCC[C@H](C)[C@@H](NS(=O)(=O)c1ccc(C)cc1)C(C)(C)C | -1.8 | / | -0.4 | / | -1.7 | -2.0
COC(=O)CSc1nc(C)c2c(n1)CCCC2 | 0.4 | 4.6* | 1.0 | 9.0 | -0.8 | -1.1
C/C(=N\OCc1ccc(C#N)cc1)c1ccccc1 | 11.0* | 3.6 | 0.0 | -15.7 | -1.0 | 0.6
COc1cccc(C(=O)CSc2nccn2C)c1 | 3.1 | 3.5 | 0.3 | 6.9 | -0.2 | 1.1
Cc1ccc(S(=O)(=O)N2CCCC(C(=O)Nc3c(C)n(C)n(-c4ccccc4)c3=O)C2)cc1 (stereo not drawn) | -2.8 | / | -0.9 | / | -0.9 | -1.5
Cn1c(SCc2ccc(C#N)cc2Cl)nc2ccccc21 | 12.3* | 4.3* | 3.5 | -15.1 | 0.0 | 3.6
COc1cccc(CNC(=O)Cn2c(-c3ccccc3)cc(C(C)=O)c2C)c1OC | -1.9 | / | -0.4 | / | -0.8 | -1.4
Cc1oc2c(C)c3oc(=O)c(CCC(=O)N4C[C@H]5C[C@@H](C4)c4cccc(=O)n4C5)c(C)c3cc2c1C | -4.6 | 4.9* | 0.6 | 0.2 | -1.4 | -3.9
CCCCn1c(N)c(N(CCOC)C(=O)CSc2ccccc2C)c(=O)[nH]c1=O | 3.2 | 5.3* | 0.0 | -0.4 | -0.2 | -0.5
CCCCNC(=O)C[C@@H]1C(=O)N(CCc2ccc(Cl)cc2)/C2=C/CCCCC[C@@]21C(=O)OCC | 0.7 | / | -0.2 | / | -1.6 | 0.3
CCN(CC)c1ccc(C2C3CCCCC3(O)CCN2CC(=O)N2CCCCC2)cc1 (stereo not drawn) | 2.1 | -0.7 | -0.3 | -5.1 | -1.4 | -2.0
SMILES | hgDAF12 agonist | DAX1 inh-1 | DAX1 inh-2 | PolyA inhibitor | ssDAF-12 act | hcDAF12 agonist
CCCCC(=O)N1CCN(C(=O)c2ccc3nc(C)n(C4CCCC4)c3c2)CC1 | 2.3 | / | -0.2 | / | -1.7 | -0.1
Cc1ccccc1NC(=O)N1CCCC(c2nc(-c3ccc(C(C)C)cc3)no2)C1 (stereo not drawn) | 10.5* | -3.5 | 0.3 | -12.8 | -0.3 | 4.9
Cc1cc(N2CCC(C)CC2)nc2ccccc12 | 1.3 | / | / | / | -0.5 | -0.1
Cc1ccc(/C(N)=N/OC(=O)CCc2ccccc2)cc1 | 4.3 | 1.9 | 1.0 | 0.4 | -0.5 | 6.2*
CCOC(=O)c1ccc(N/C=C/C(=O)c2ccccc2)cc1 | 12.0* | 2.2 | 1.1 | -20.4 | -0.8 | 0.7
COc1ccc(/C=C2\CC3(OC(=O)c4cccc(F)c4)CCCN2C3)cc1 (stereo not drawn) | -3.5 | / | 1.9 | / | -0.8 | 1.4
Cc1nc2ccccc2n1C(=O)c1ccc(Cl)cc1[N+](=O)[O-] | -1.1 | 0.1 | 0.0 | 14.8 | -1.2 | 5.8*
COC(=O)[C@@H](Cc1c[nH]c2ccccc12)NC(=O)CCC(=O)c1ccc(F)cc1 | -0.2 | 0.1 | -0.2 | -3.4 | -0.4 | 5.6*
Cc1nn(-c2ccccc2)c(C)c1/C=N\N1CCN(Cc2ccccc2Cl)CC1 | -0.7 | / | -0.9 | / | -1.2 | -3.8
Cc1cc2nc(-c3cccc(Br)c3)c(Cc3ccsc3)n2c(C)c1Br | 0.1 | / | -1.5 | / | 0.3 | 2.8
Cc1cccc(C2Nc3cccc4cccc(c34)N2)c1 | -1.0 | 0.7 | -0.3 | 3.1 | 1.2* | 5.7*
CC(C)Cc1cc(C(=O)Nc2ccc(F)cc2F)no1 | 12.3* | 1.1 | 3.9* | -7.4 | -0.6 | 0.5
Cc1ccc(S(=O)(=O)Nc2nc3ccccc3nc2NCC2CCCO2)cc1C (stereo not drawn) | 0.2 | 4.5* | 0.1 | 18.8 | -1.8 | -2.3
Clc1ccc(CSc2ccc(-c3ccccn3)nn2)cc1 | 5.1 | 2.1 | 0.7 | 0.6 | -0.7 | 3.9
O=C(Nc1sc2c(c1-c1nc3ccccc3s1)CCNC2)C(F)F | 2.2 | / | / | / | 0.3 | 3.5
Cc1nc(-c2ccc(NC(=O)c3ccccc3Br)cc2)cs1 | 20.6* | 0.7 | 2.8 | 4.5 | 0.5 | -0.6
CCOC(=O)C1CCCN(C(=O)c2cc(S(=O)(=O)N(C)C)ccc2N2CCCC2)C1 (stereo not drawn) | 0.9 | 0.3 | -2.2 | -10.5 | -0.7 | -0.6
CCCCC(=O)Nc1nc2ccc(C(=O)OC)cc2s1 | 10.9* | 0.3 | 1.6 | -20.9 | -0.8 | 1.4
O=C1c2ccccc2NC(c2cccs2)N1O (stereo not drawn) | 0.5 | 5.7* | 3.7* | / | -0.6 | 0.7
CC(C)c1ccc(NC(=S)N2CCN(C)CC2)cc1 | 2.2 | 0.7 | 1.5 | / | -0.3 | -1.4
O=C(COc1ccccc1)NCC(=O)NC1=NCCS1 | -0.9 | 1.1 | -0.6 | -3.0 | -0.5 | 0.0
CCOc1cc(N2CCOCC2)c(OCC)cc1NC(=O)c1ccc2ccccc2n1 | 5.7 | -0.5 | 1.6 | 0.1 | 0.9* | 3.2
